We go through one molecule from ChEMBL document CHEMBL2218924, “A broad activity screen in support of a chemogenomic map for kinase signalling research and drug discovery” (Biochem J, 2013).

A word on the residual activity: it is the signal under treatment as a percentage of the control signal.

The target in assay [1] is T1, Ephrin type-B receptor 1 (Homo sapiens) (UniProt P54762).
T1 sequence (whole entry): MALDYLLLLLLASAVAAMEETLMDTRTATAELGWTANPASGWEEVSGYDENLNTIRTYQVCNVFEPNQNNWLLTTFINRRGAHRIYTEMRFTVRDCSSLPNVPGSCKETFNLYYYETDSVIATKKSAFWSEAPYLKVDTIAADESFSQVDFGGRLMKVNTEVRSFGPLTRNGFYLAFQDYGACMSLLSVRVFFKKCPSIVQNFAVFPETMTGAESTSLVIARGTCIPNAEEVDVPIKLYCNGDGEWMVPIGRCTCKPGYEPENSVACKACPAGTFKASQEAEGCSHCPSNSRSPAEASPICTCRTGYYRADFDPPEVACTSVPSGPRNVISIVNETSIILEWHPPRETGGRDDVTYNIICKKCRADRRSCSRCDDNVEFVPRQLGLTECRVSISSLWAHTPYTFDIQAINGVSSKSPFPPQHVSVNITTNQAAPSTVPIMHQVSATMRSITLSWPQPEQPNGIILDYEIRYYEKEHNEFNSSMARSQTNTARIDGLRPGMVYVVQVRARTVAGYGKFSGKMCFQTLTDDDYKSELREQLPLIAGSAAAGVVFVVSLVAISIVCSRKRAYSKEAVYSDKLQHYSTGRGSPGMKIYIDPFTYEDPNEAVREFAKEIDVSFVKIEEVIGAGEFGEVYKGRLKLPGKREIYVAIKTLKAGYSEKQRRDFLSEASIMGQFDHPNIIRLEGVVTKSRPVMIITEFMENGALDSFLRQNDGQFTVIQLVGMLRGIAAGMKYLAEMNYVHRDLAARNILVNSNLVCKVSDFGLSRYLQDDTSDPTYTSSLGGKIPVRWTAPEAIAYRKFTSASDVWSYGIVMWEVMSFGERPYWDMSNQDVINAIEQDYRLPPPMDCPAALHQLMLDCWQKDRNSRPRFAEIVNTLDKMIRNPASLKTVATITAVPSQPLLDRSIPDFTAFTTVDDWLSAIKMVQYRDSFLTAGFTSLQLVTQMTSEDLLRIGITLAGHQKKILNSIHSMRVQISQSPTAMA
The conditions noted are these: at 10 µM.

For assay [2], the target named is T2, Ephrin type-B receptor 2 (Homo sapiens) (UniProt P29323).
T2 sequence (whole entry): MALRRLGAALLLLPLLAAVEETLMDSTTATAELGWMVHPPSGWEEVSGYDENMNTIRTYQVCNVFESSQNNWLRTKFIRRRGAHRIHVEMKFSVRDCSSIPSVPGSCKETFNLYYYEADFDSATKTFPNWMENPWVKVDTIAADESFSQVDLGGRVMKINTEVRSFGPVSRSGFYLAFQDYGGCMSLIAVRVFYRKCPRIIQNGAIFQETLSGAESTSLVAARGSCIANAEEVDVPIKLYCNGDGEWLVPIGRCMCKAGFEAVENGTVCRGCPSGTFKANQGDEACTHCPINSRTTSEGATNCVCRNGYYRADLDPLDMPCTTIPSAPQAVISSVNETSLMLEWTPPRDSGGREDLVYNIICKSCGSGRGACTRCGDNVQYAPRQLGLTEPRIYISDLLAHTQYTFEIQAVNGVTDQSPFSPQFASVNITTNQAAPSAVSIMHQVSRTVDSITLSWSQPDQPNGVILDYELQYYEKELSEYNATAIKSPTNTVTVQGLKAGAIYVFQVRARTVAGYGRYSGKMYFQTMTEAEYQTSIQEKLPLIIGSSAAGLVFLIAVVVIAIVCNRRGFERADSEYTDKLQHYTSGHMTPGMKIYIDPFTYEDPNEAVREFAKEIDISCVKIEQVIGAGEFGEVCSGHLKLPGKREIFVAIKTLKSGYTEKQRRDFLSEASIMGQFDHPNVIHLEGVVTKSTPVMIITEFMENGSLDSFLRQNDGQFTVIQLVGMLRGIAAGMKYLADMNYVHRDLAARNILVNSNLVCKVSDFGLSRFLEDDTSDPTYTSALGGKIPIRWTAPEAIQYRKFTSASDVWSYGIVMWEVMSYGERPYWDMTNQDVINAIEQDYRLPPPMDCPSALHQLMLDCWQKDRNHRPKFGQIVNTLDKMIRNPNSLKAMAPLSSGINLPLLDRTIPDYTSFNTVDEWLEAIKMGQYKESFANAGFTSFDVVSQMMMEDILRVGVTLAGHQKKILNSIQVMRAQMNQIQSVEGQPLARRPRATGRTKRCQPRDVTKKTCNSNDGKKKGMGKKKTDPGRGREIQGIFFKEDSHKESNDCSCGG
Particulars: at 1 µM; call rule not given here.

In assay [3] the target is T2, Ephrin type-B receptor 2 (Homo sapiens). Particulars: at 10 µM.
In assay [4] the target is T3, Ephrin type-B receptor 3 (Homo sapiens) (UniProt P54753).
T3 sequence (whole entry): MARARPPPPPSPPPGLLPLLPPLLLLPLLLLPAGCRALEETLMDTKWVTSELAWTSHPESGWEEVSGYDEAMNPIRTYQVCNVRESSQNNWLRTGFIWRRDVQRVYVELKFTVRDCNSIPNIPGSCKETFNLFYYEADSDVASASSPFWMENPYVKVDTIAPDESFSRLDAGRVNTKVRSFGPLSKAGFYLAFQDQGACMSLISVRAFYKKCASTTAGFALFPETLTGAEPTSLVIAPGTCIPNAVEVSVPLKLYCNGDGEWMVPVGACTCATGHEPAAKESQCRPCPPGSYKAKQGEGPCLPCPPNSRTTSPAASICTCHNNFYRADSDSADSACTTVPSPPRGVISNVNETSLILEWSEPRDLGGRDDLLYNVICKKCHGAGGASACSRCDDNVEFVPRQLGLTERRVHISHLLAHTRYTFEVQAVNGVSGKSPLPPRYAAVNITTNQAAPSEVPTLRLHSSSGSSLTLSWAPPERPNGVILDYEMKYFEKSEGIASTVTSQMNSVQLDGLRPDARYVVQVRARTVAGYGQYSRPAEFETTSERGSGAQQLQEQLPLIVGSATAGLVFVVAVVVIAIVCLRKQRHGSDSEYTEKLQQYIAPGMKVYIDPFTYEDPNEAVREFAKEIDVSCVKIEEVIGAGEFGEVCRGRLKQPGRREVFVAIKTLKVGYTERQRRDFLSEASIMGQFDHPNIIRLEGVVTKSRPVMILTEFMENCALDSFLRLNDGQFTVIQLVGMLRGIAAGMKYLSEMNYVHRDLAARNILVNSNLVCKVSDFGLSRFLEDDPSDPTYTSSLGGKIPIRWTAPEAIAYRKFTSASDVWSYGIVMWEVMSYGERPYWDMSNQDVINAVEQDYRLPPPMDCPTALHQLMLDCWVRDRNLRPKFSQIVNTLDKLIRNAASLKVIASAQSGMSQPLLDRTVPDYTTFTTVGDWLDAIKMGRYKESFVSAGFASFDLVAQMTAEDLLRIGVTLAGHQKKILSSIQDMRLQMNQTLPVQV
The conditions noted are these: at 1 µM.

The target in assay [5] is T3, Ephrin type-B receptor 3 (Homo sapiens). Particulars: at 10 µM.
In assay [6] the target is T4, Ephrin type-B receptor 4 (Homo sapiens) (UniProt P54760).
T4 sequence (whole entry): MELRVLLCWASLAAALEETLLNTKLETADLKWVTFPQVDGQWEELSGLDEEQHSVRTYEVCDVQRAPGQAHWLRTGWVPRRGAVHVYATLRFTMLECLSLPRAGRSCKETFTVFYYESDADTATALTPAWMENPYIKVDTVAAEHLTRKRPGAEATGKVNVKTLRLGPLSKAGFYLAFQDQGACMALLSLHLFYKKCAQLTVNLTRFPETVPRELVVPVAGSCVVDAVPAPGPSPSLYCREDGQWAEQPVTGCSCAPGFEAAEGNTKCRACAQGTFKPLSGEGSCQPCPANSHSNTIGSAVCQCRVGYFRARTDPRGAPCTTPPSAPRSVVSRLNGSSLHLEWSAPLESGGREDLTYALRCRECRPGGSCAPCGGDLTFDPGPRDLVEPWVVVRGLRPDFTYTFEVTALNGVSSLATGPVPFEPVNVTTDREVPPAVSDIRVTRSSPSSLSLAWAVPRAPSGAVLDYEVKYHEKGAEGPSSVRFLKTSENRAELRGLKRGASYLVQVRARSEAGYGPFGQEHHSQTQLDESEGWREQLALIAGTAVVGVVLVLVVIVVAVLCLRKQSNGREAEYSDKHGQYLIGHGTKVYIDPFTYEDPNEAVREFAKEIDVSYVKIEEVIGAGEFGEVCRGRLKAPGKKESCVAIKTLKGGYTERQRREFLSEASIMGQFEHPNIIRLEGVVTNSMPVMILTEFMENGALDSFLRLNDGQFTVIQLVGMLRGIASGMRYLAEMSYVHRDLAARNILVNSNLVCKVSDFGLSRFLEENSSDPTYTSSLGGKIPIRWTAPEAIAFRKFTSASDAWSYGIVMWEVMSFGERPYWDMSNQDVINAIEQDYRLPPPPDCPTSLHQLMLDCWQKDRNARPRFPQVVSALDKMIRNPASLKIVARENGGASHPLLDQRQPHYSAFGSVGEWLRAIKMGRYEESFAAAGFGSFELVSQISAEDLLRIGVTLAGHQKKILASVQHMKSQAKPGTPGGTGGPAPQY
The conditions noted are these: at 1 µM.

Assay [7] addresses T4, Ephrin type-B receptor 4 (Homo sapiens). The conditions noted are these: at 10 µM.
The target of assay [8] is Receptor tyrosine-protein kinase erbB-4 (Homo sapiens) (UniProt Q15303). The conditions noted are these: at 1 µM.
The target is the same in assay [9]. Particulars: at 10 µM.
The target in assay [10] is Focal adhesion kinase 1 (Homo sapiens) (UniProt Q05397). Particulars: at 1 µM.
Sequence of Focal adhesion kinase 1 (Homo sapiens) (Q05397 2-1052 limits assumed): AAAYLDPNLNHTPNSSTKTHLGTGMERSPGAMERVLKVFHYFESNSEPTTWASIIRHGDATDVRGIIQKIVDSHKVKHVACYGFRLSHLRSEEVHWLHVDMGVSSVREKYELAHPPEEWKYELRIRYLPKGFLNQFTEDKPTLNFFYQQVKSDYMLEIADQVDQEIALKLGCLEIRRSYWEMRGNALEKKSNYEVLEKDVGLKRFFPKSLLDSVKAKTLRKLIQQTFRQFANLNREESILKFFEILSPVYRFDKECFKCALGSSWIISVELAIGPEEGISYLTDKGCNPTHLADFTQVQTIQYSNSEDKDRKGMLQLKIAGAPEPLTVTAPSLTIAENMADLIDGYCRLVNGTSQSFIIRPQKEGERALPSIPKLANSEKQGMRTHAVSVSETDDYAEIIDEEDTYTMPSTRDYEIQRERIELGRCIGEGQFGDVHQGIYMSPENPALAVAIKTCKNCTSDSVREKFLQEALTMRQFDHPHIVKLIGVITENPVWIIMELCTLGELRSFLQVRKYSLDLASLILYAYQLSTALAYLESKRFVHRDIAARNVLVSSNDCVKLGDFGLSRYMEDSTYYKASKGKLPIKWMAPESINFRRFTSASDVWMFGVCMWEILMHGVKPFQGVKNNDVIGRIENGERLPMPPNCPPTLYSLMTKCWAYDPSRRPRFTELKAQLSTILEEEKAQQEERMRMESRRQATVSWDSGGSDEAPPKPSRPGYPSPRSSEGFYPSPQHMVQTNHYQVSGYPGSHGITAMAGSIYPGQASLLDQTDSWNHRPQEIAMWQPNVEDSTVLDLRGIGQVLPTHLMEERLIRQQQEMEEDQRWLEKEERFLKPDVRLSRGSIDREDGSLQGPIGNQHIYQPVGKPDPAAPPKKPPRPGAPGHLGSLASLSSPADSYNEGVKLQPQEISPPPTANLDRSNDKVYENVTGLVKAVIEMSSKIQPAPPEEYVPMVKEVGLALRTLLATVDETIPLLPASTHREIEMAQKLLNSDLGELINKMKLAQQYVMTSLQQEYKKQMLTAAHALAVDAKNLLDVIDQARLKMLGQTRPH

Sequence of Receptor tyrosine-protein kinase erbB-4 (Homo sapiens) (Q15303 whole entry): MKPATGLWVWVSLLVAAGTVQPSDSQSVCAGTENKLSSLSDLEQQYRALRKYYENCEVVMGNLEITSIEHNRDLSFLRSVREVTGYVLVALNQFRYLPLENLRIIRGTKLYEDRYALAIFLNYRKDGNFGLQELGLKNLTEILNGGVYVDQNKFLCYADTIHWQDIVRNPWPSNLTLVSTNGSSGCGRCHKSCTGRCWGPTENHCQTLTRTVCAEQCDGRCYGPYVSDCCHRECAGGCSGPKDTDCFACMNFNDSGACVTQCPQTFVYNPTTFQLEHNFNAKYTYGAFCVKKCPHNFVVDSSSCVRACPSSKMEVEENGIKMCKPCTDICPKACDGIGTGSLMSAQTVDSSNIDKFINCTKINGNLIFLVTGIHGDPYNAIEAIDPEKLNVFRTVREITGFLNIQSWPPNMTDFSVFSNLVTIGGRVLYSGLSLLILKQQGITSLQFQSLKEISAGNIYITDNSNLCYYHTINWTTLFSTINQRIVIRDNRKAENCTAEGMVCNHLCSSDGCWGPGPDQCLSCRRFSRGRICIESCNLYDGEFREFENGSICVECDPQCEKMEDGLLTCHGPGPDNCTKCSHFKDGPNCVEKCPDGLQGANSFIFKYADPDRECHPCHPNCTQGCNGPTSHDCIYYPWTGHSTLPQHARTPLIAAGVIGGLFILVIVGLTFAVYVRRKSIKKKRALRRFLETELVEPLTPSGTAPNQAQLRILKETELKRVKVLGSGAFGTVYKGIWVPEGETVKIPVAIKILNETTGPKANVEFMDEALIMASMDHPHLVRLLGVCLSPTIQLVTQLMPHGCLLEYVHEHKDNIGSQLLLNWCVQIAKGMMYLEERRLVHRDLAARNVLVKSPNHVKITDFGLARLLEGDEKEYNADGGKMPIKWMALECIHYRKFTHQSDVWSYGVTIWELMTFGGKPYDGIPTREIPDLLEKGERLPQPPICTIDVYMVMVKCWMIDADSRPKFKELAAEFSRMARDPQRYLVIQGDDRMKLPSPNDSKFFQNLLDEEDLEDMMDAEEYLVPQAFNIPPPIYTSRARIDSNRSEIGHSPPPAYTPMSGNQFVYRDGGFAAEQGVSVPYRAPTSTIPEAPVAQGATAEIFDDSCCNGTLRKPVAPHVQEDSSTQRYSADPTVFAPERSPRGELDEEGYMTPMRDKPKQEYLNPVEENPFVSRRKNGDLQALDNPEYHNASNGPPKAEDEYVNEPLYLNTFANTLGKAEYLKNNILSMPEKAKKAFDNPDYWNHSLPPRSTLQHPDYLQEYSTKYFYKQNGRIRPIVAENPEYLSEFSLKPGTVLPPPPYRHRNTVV

For the molecule `CC(C)(C)c1cc(C=C(C#N)C#N)cc(Br)c1O`, the residual activity was 96% in assay [1]; 116% in assay [2]; 121% in [3]; 96% (inactive) in assay [4]; 121% in [5]; 102% in assay [6]. Further, the residual activity in assay [7] is 110%; in assay [8], 114%; in assay [9], 132%; in assay [10] it was 149%.
